Assay outcomes from PubChem.
hcDAF12 agonist = activators of H. contortus DAF-12 nuclear receptor; HEK293 hcDAF-12 lit1-tk-luc reporter, luminescence; 0% DMSO, 100% Δ7-dafachronic acid; activation, % at 6.8 µM; actives 1.4% (n = 370,000); AID 652067;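 active means activation above the mean of all tested compounds plus 3 SD, cut at about 5.5% in these data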
hgDAF12 agonist = agonists of H. glycines DAF-12 nuclear receptor. HEK293 GAL4-hgDAF12 UAS-luciferase reporter, agonist luminescence; normalized to butyrate control. activation, % at 6.8 µM. actives 1.8% (n = 370,000);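 active means activation above a cutoff set at the mean of all screened compounds plus 3 SD, cut at about 10% in these data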
ssDAF12 agonist = S. stercoralis DAF-12 activation, primary screen; HEK293 ssDAF-12/GRIP1 lit1-tk-luc reporter, luminescence; % of 3 µM dafachronic acid response; activation, % at 6.8 µM; actives 1% (n = 370,000);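 active means activation above the mean over all tested compounds plus 3 SD, cut at about 0.9% in these data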
DAX1 inh-1 = inhibitors of DAX1 repression of SF-1 activated StAR promoter; HEK293T StAR-luciferase reporter, SF-1/DAX-1 repression relief; inhibition, % at 6.8 µM; actives 1.1% (n = 370,000);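 active means inhibition above the mean over all tested compounds plus 3 SD, cut at about 3.6% in these data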;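 further: higher inhibition means more luminescence from relief of DAX-1 repression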
DAX1 inh-2 = inhibits human nuclear receptor DAX1; HEK293 Gal4-DAX1 luciferase reporter, luminescence; actives 0.99% (n = 340,000); inhibition, % at 6.75 µM; AID 504766; P51843;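 active means inhibition above the mean over all tested compounds plus 3 SD, cut at about 4.2% in these data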;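 further: inhibition shows as a rise in luminescence from relieved DAX1 repression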
Target sequence (P51843 207-470 limits assumed): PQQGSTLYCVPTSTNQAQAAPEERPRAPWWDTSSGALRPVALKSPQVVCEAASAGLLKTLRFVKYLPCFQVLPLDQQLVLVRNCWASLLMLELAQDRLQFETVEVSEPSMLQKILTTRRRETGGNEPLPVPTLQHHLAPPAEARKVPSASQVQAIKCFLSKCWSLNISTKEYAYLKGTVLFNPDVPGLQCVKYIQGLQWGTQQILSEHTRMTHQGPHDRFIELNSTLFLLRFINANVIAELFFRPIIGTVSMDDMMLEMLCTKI
Hits are given with their value. Only some compounds are listed: those with a hit (about 4.1% of all), similar ones and a draw of the others.

`COc1ccc(C=NNC(=O)c2ccncc2)cc1` gave hcDAF12 agonist inactive, hgDAF12 agonist inactive, ssDAF12 agonist inactive and DAX1 inh-1 inactive.
COc1ccc(S[C@]2(C(=O)N3CCN(c4ncccn4)CC3)CC(=O)N(C(=O)CCc3ccccc3)[C@@H]2c2ccc(OC)cc2)cc1 was read as hcDAF12 agonist inactive, hgDAF12 agonist inactive, ssDAF12 agonist inactive and DAX1 inh-1 inactive.
For Cc1cc(C)nc(/N=C(\N)N2CCc3ccccc32)n1 the results were hcDAF12 agonist inactive, hgDAF12 agonist 11, ssDAF12 agonist inactive, DAX1 inh-1 inactive and DAX1 inh-2 inactive.
`CN(C(=O)CSc1nnc(-c2ccncc2)n1-c1ccccc1)C1CCS(=O)(=O)C1` (centres undefined) gave hcDAF12 agonist inactive, hgDAF12 agonist inactive, ssDAF12 agonist inactive, DAX1 inh-1 inactive and DAX1 inh-2 inactive.
Screening Cc1cc(C(=O)CSc2nc3ccc(Cl)cc3[nH]2)c(C)n1C returned hcDAF12 agonist inactive, hgDAF12 agonist inactive, ssDAF12 agonist inactive, DAX1 inh-1 inactive and DAX1 inh-2 inactive.
For CCN(CC)CCOC(=O)c1ccc(NC(=O)CCCN2C(=O)/C(=C\c3cccs3)SC2=S)cc1 the results were hcDAF12 agonist inactive, hgDAF12 agonist inactive, ssDAF12 agonist inactive, DAX1 inh-1 6.8 and DAX1 inh-2 inactive.
`C[C@H]1[C@H](NCc2cccnc2)CC[C@@]23CCCN2C(=O)CCC[C@@H]13` gave hcDAF12 agonist inactive, hgDAF12 agonist inactive and ssDAF12 agonist inactive.
Screening CCOC(=O)Nc1nc2ccccc2s1 returned hcDAF12 agonist inactive, hgDAF12 agonist 11.0, ssDAF12 agonist inactive, DAX1 inh-1 inactive and DAX1 inh-2 inactive.
For Cc1cccc(OCC(=O)NCC(=O)N=Nc2c(O)[nH]c3ccc([N+](=O)[O-])cc23)c1 the results were hcDAF12 agonist inactive, hgDAF12 agonist inactive, ssDAF12 agonist inactive, DAX1 inh-1 inactive and DAX1 inh-2 6.1.
`Cc1cccc(NC(=S)NNC(=O)c2cc3c(s2)CCC(C)C3)c1C` (centres undefined) gave hcDAF12 agonist inactive, hgDAF12 agonist inactive, ssDAF12 agonist 20.3, DAX1 inh-1 inactive and DAX1 inh-2 inactive.
For COc1cc(S(=O)(=O)N2CCN(Cc3ccc4c(c3)OCO4)CC2)ccc1NC(C)=O the results were hcDAF12 agonist inactive, hgDAF12 agonist inactive, ssDAF12 agonist inactive and DAX1 inh-1 inactive.
For COCCCN1CCC2(CCC(c3ccccc3)CC2)C1=O (centres undefined) the results were hcDAF12 agonist inactive, hgDAF12 agonist inactive, ssDAF12 agonist inactive and DAX1 inh-1 inactive.
For Cc1ccc(C(=O)Nc2cccc(C(=O)N/N=C/c3ccc(O)cc3)c2)cc1 the results were hcDAF12 agonist 5.9, hgDAF12 agonist inactive, ssDAF12 agonist inactive, DAX1 inh-1 inactive and DAX1 inh-2 inactive.
Cc1ccccc1NC(=S)NCc1ccc(Cl)cc1 was read as hcDAF12 agonist inactive, hgDAF12 agonist inactive, ssDAF12 agonist inactive, DAX1 inh-1 inactive and DAX1 inh-2 inactive.
For Cc1ccc(NC(=O)C2COc3ccccc3O2)cc1C (centres undefined) the results were DAX1 inh-2 4.9.
Screening Cc1ccc(NC(=O)COc2ccc3oc4c(c3c2)CCCC4)nc1 returned hcDAF12 agonist inactive, hgDAF12 agonist inactive, ssDAF12 agonist inactive, DAX1 inh-1 inactive and DAX1 inh-2 inactive.
Screening COc1ccccc1C(=O)NCCC(=O)N1CC=C(c2ccccc2)CC1 returned hcDAF12 agonist inactive, hgDAF12 agonist inactive, ssDAF12 agonist inactive, DAX1 inh-1 inactive and DAX1 inh-2 inactive.
`Cc1noc(C(=O)Nc2cccc(Cl)c2)c1Cl` gave hcDAF12 agonist inactive, hgDAF12 agonist inactive, ssDAF12 agonist inactive, DAX1 inh-1 inactive and DAX1 inh-2 inactive.
CC1CCCC(C)N1S(=O)(=O)c1ccc(Cl)cc1 (centres undefined) was read as hcDAF12 agonist inactive, hgDAF12 agonist inactive, ssDAF12 agonist inactive, DAX1 inh-1 inactive and DAX1 inh-2 4.7.
`O=S1(=O)CC(N2CCCCC2)CN1Cc1cn(Cc2cccc(C(F)(F)F)c2)nn1` (centres undefined) gave hcDAF12 agonist inactive, hgDAF12 agonist inactive, ssDAF12 agonist inactive and DAX1 inh-1 inactive.
OC(c1ccccc1)(c1ccccc1)C1CCN(CCCNc2ccc(C(F)(F)F)cc2)CC1 was read as hcDAF12 agonist inactive, hgDAF12 agonist inactive, ssDAF12 agonist inactive and DAX1 inh-1 inactive.
COc1cccc(C(=O)Oc2ccccc2/C=C\C(=O)c2cc3ccccc3o2)c1 was read as hcDAF12 agonist 6.5, hgDAF12 agonist inactive, ssDAF12 agonist 1.6, DAX1 inh-1 inactive and DAX1 inh-2 inactive.
Screening Cc1cc(C)c2nc(-n3nc(C)cc3N)cc(C)c2c1 returned hcDAF12 agonist 5.7, hgDAF12 agonist inactive, ssDAF12 agonist inactive, DAX1 inh-1 inactive and DAX1 inh-2 inactive.
`CN(C(=O)c1ccccc1OCC(=O)Nc1ccc(Br)cc1)c1ccccc1` gave hcDAF12 agonist inactive, hgDAF12 agonist inactive, ssDAF12 agonist 1.0 and DAX1 inh-1 inactive.
`Cc1ccccc1NC(=O)NCCN1C(=O)C2C3C=CC(C3)C2C1=O` (centres undefined) gave hcDAF12 agonist inactive, hgDAF12 agonist inactive, ssDAF12 agonist inactive, DAX1 inh-1 inactive and DAX1 inh-2 4.7.
For COc1ccc(OC)c2sc(N3CCCCC3)nc12 the results were hcDAF12 agonist inactive, hgDAF12 agonist 11, ssDAF12 agonist inactive, DAX1 inh-1 inactive and DAX1 inh-2 inactive.
Screening CCSc1nnc(NC(=O)C2CCCN(S(=O)(=O)c3cnc[nH]3)C2)s1 (centres undefined) returned hcDAF12 agonist inactive, hgDAF12 agonist inactive, ssDAF12 agonist inactive, DAX1 inh-1 inactive and DAX1 inh-2 13.
Screening COC(=O)c1ccccc1S(=O)(=O)NC(=O)[C@H]1O[C@@H](n2ccc(=O)[nH]c2=O)[C@H](O)[C@@H]1O returned hcDAF12 agonist inactive, hgDAF12 agonist inactive, ssDAF12 agonist inactive and DAX1 inh-1 inactive.
Screening CCOC(=O)C1CCCN1C(=O)C1(NC(C)=O)CCCC1 (centres undefined) returned hcDAF12 agonist inactive, hgDAF12 agonist 12, ssDAF12 agonist inactive, DAX1 inh-1 inactive and DAX1 inh-2 inactive.
For O=C(CSc1nnc(-c2cccs2)n1Cc1ccco1)Nc1ccc(Oc2ccccc2)cc1 the results were hcDAF12 agonist inactive, hgDAF12 agonist inactive, ssDAF12 agonist inactive and DAX1 inh-1 inactive.
For O=C1c2ccccc2NC(c2ccccc2Cl)N1N=C1CCCCCC1 (centres undefined) the results were hcDAF12 agonist inactive, hgDAF12 agonist 10, ssDAF12 agonist inactive, DAX1 inh-1 inactive and DAX1 inh-2 inactive.
Screening CCOC(=O)c1cc(-c2ccccc2C)nn1CC1CC(c2cccnc2)=NO1 (centres undefined) returned hcDAF12 agonist inactive, hgDAF12 agonist inactive, ssDAF12 agonist inactive, DAX1 inh-1 inactive and DAX1 inh-2 inactive.
Cc1cc(C(=O)N/N=C/c2cn(C)nc2C)c2ccccc2n1 was read as hcDAF12 agonist inactive, hgDAF12 agonist inactive, ssDAF12 agonist inactive, DAX1 inh-1 inactive and DAX1 inh-2 inactive.
`Cc1ccc(Nc2nc(CSc3n[nH]c(N)n3)cs2)cc1` gave hcDAF12 agonist inactive, hgDAF12 agonist 12, ssDAF12 agonist inactive, DAX1 inh-1 inactive and DAX1 inh-2 inactive.
